Common to all, as to type: functional
Test [1] has as its target Solute carrier family 2, facilitated glucose transporter member 1 (Homo sapiens) (UniProt P11166). Description: ST_JUDE_LEISH: Cytotoxicity at 2uM final concentration against transgenic Leishmania Mexicana promastigotes LmGLUT1 that are glucose transport deficient and complemented with the human glucose transporter GLUT1. Activity is measured by DNA content using SYBR green in vitro.

For test [2], the target named is Hexose transporter 1 (Plasmodium falciparum) (UniProt O97467). In words: ST_JUDE_LEISH: Cytotoxicity at 2uM final concentration against transgenic Leishmania Mexicana promastigotes LmPfHT that are glucose transport deficient and complemented with the Plasmodium falciparum hexose transporter. Activity is measured by DNA content using SYBR green in vitro.
Test [3] concerns the target Glucose transporter (Leishmania mexicana) (UniProt O61059). In words: ST_JUDE_LEISH: Cytotoxicity at 2uM final concentration against transgenic Leishmania Mexicana promastigotes LmGT2 that are glucose transport deficient and complemented with the L. Mexicana glucose transporter 2. Activity is measured by DNA content using SYBR green in vitro.

Chain of Solute carrier family 2, facilitated glucose transporter member 1 (Homo sapiens) (P11166 whole entry): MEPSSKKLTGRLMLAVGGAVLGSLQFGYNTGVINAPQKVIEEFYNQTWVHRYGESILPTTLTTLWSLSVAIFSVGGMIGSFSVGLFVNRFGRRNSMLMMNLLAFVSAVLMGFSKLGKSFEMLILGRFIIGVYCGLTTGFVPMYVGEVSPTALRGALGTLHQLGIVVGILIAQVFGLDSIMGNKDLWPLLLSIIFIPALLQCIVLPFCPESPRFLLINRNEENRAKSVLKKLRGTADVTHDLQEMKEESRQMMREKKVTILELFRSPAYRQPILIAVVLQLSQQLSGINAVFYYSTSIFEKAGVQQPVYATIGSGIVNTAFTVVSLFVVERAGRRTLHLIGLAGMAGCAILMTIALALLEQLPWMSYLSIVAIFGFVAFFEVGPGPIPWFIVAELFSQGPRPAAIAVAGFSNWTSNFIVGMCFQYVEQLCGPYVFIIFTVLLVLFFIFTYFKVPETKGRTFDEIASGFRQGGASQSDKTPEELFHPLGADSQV

`Cc1ccc(CNC(=O)[C@H](CCCN)Nc2cc(C)nc(Nc3ccccc3)n2)cc1`: the results for the inhibition in test [1], in test [2] and in test [3] were 6.17%, 5.71% and 7.78%, respectively.

`Cc1nc2nc(N)nc(N)c2c(C)c1Cc1ccccc1Br`: the values for the inhibition in test [1], in test [2] and in test [3] were 7.5%, 14.9% and 6.78%, respectively.

As to `CCOc1cc(C(=O)NCCN(CC)c2cccc(C)c2)ccc1-c1nc2cc(Cl)ccc2[nH]1`, the results for the inhibition in test [1], in test [2] and in test [3] were 3.14%, 1.88% and 1.84%, respectively.

Consider `COC(=O)c1ccc(N2CCN(CCCCNC(=O)c3ccc(NC(=O)c4ccc(Cl)cc4)cc3)CC2)c(OC)c1`, for which the inhibition amounted to 0.45% in test [1], 1.46% in test [2] and 1.51% in test [3].

Take `CCCNC[C@@H](O)[C@H](Cc1ccccc1)NC(=O)c1cc(NCC)cc(N2CCCCS2(=O)=O)c1`: the inhibition amounted to 1.97% in test [1], 2.32% in test [2] and 2.85% in test [3].

Take `O=C(NCc1ccc(Cl)c(Cl)c1)[C@H]1CNCCN1C(=O)c1ccccc1`: the inhibition in test [1] was determined as 2.83%; in test [2], 1.69%; in test [3], 2.44%.

Turning to `OCCCCCCNc1ccnc2[nH]c3ccc(I)cc3c12`, the values for the inhibition in test [1], in test [2] and in test [3] were 8.64%, 6.33% and 3.14%, respectively.

Turning to `Cc1ccc(NC(=O)c2ccc3ncccc3c2)cc1OC1CCN(Cc2ccco2)C1` (stereo unspecified), the inhibition in test [1] was 0.45%; in test [2], 1.05%; in test [3] it was 1.55%.

For `COc1ccc(CNCc2ccc(-c3cccc(-c4nc5cccc(C)c5[nH]4)c3)cc2)cc1`, the inhibition in test [1] was 2.87%; in test [2], 1.37%; in test [3], 0.41%.

Regarding `Cc1cc(=NN=Cc2ccccc2)c2cc(F)ccc2[nH]1`, the inhibition in test [1] came out at 4.17%; in test [2], 0.79%; in test [3], 6.79%.

As for `CC(=O)c1sc(NC(=O)Nc2ccc(C)cc2C)nc1C`, the results for the inhibition in test [1], in test [2] and in test [3] were 14%, 8.74% and 3.63%, respectively.

On to `CCn1c(-c2nonc2N)nc2c(-c3cccc(NC(=O)Nc4cccc(Cl)c4)c3)ncc(OCCCN)c21`, for which the inhibition turned out to be 4.22% in test [1], 3.86% in test [2] and 2.75% in test [3].

On to `O=[N+]([O-])c1ccc(CNCCCCCCNCc2ccc([N+](=O)[O-])c3ccccc23)c2ccccc12`, for which the inhibition in test [1] is 2.24%; in test [2], 0.87%; in test [3], 7.99%.

Turning to `Cn1cnc(CCNC(=O)c2cccc(-c3csc(-c4nc5ccccc5[nH]4)c3)c2)c1`, the inhibition in test [1] is -1.62%; in test [2] it was -0.39%; in test [3], -0.89%.

For `CN(C)c1ccc(CN2CCC(NC(=O)c3ccc(-c4cccc(C(F)(F)F)c4)s3)CC2)cc1`, the inhibition was 1.92% in test [1], -0.72% in test [2] and 5.11% in test [3].

Regarding `COc1cc(C(=O)NC2CC(C)(C)N(C)C(C)(C)C2)ccc1-c1cc2cc(Cl)c(Cl)cc2[nH]1`, the inhibition is 1.97% in test [1], -1.54% in test [2] and 2.48% in test [3].

As for `CC(C)(C(=O)Nc1ccc(C2CCC(NCC3CC3)CC2)c(Cl)c1)c1cccc(OC(F)F)c1` (stereo unspecified), the inhibition in test [1] is 9.94%; in test [2], 8.75%; in test [3], 9.65%.

`CCN(CC)CCNc1ccnc2[nH]c3ccc(C)cc3c12`: the inhibition came to 0.06% in test [1], 0.18% in test [2] and 0.34% in test [3].

Turning to `CC(C)(C)c1cc(C(=O)N2CCN(c3ncccc3C(F)(F)F)CC2)n(Cc2ccccc2)n1`, the inhibition in test [1] was 5.66%; in test [2], 6.48%; in test [3], 4.37%.

With `O=C(/C=C/c1ccc(Cl)c(Cl)c1)NCCCCCN1CCC(NC(=O)Nc2cc(F)ccc2F)CC1`, the inhibition in test [1] was determined as 2.34%; in test [2] it was 2.81%; in test [3], 6.16%.

Regarding `O=C(N1CCN(c2cccc(C(F)(F)F)c2)CC1)C(Cl)(Cl)Cl`, the inhibition in test [1] was 0.96%; in test [2], 5.03%; in test [3] it was 1.47%.

Consider `COc1cc(C(=O)Nc2nc3ccccc3[nH]2)ccc1OCC(=O)Nc1cccc(C(F)(F)F)c1`, for which the inhibition came to 2.59% in test [1], 2.67% in test [2] and 1.11% in test [3].

Consider `CC1CCN(Cc2ccc(NC(=O)c3cc4ccc5cccnc5c4[nH]3)cc2)CC1`, for which the inhibition in test [1] stood at 7.7%; in test [2], 7.81%; in test [3] it was 7.77%.

Consider `COc1cccc(-c2cc(C(=O)NC3CCC(N4CCC(c5ccccc5C)CC4)CC3)[nH]n2)c1` (stereo unspecified), for which the inhibition stood at 6.55% in test [1], 14.6% in test [2] and 5.13% in test [3].

Turning to `Cc1cc(N)nc2ccc(-c3ccc(CCN)cc3)cc12`, the inhibition in test [1] was found to be 2.07%; in test [2] it was 3.64%; in test [3], 0.96%.

For the compound `CCc1nc(N)nc(N)c1CCCOc1ccccc1Cl`, the inhibition was 3.15% in test [1], 2.69% in test [2] and -0.4% in test [3].

On to `CC[C@H](NC(=O)c1c(CN2CCC(N3CCCCC3)CC2)c(-c2ccccc2)nc2cc(O)ccc12)c1ccccc1`, for which the inhibition in test [1] was -0.16%; in test [2], -0.44%; in test [3], 1.08%.

Regarding `Cc1cccc2nc(-c3ccc(-c4cccc(CN5CCN(CCN6CCOCC6)CC5)c4)s3)[nH]c12`, the inhibition is 0.45% in test [1], -1.04% in test [2] and 0.64% in test [3].

As to `Cc1cc(N/N=C/c2cccc([N+](=O)[O-])c2)c2ccc(F)cc2n1`, the inhibition in test [1] was determined as 3.46%; in test [2], 2.8%; in test [3], 0.94%.

As for `CC1CN(Cc2ccccc2)CCN1c1ccc(NC(=O)c2ccc(F)cc2)cc1` (stereo unspecified), the inhibition was -1.05% in test [1], -1.7% in test [2] and -3.4% in test [3].

As for `CNC(=O)COC(=O)c1c2c(nc3ccccc13)C(=Cc1ccc3c(c1)OCO3)CCC2`, the inhibition in test [1] was 1.88%; in test [2], -1.19%; in test [3], 0.04%.

With `Nc1ccc(-c2nc3cc(C4=N[C@H]5CCCC[C@H]5N4)ccc3o2)cc1[N+](=O)[O-]`, the inhibition is 3.44% in test [1], 1.57% in test [2] and -0.09% in test [3].

Turning to `COc1ccc(-c2cc(-c3nc4cc(C(=O)N5CCOCC5)ccc4[nH]3)c(=O)n(C)c2)cc1OC`, the figures for the inhibition in test [1], in test [2] and in test [3] were 2.76%, 0.74% and 0.91%, respectively.

Consider `Cc1cc(N2CCOCC2)nc2ccc(NC(=O)c3ccc(Cl)c([N+](=O)[O-])c3)cc12`, for which the inhibition came to 5.45% in test [1], 3.08% in test [2] and 2.75% in test [3].

On to `Fc1ccccc1C=NNc1ccnc2cc(Cl)ccc12`, for which the inhibition in test [1] turned out to be 5.84%; in test [2], 7.17%; in test [3], 6.07%.

`CC[C@H](C)CNC(=O)c1cccc(-c2cccc(CNCC3CNCCCO3)c2)n1` (stereo partly specified): the inhibition in test [1] was -0.08%; in test [2], -0.61%; in test [3], -0.09%.

For the compound `CCNc1cc(C(=O)N[C@@H](Cc2ccccc2)[C@H](O)CN[C@@H](C)c2ccccc2)cc(N2CCCC2=O)c1`, the inhibition in test [1] turned out to be 1.35%; in test [2], 0.55%; in test [3], 1.24%.

For the origin of these results see ChEMBL document CHEMBL3433997, “St. Jude Leishmania screening dataset” (2016).
